# Laboratory results: PubChem BioAssay
# Test: blood-stage malaria parasite viability loss – strain 3D7, DAPI fluorescence, 100 nL, primary screen (AID 1184);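 note: parasites grown inside human red blood cells in medium with human serum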
# Details: P. falciparum 3D7 growth, 3 d, higher = more signal
row,Compound,z-score
1,CCOC(=O)[C@H](CC(C)C)NC(=O)CCC1CC(OC(=O)NCc2cccc3ccccc23)CC2(CCCC(COC(=O)NCCC(C)C)O2)O1 (stereo partly drawn),-0.267
2,CCOC(=O)[C@H](CC(C)C)NC(=O)CCC1CC(OC(=O)NCc2ccc3c(c2)OCO3)CC2(CCCC(COC(=O)NCc3cccc(C(F)(F)F)c3)O2)O1 (stereo partly drawn),-2.06
3,CO[C@H]1COC(=O)[C@@H](C)COC(=O)[C@@H](OCc2ccccc2)C=C[C@@H]1C,-0.66
4,Cc1ccc(S(=O)(=O)N[C@H]2COC(=O)CC=C[C@H](C)[C@@H](NS(=O)(=O)c3ccc(C)cc3)COC(=O)CC=C[C@@H]2C)cc1,-0.304
5,CCOC(=O)[C@H](Cc1ccccc1)NC(=O)CCC1CC(OC(=O)NCCc2ccc(F)cc2)CC2(CCCC(COC(=O)NCCCN3CCCC3=O)O2)O1 (stereo partly drawn),-1.6
6,CCOC(=O)[C@H](CC(C)C)NC(=O)CCC1CC(OC(=O)NCCc2ccc(F)cc2)CC2(CCCC(COC(=O)NCCc3ccccc3OC)O2)O1 (stereo partly drawn),-1.89
7,C#CCCCON=C1C[C@@H](O)[C@@H](O)[C@@H]2[C@@H]3C(=O)N(c4ccc(F)cc4F)C(=O)[C@@H]3CC[C@@H]12,-0.217
8,CC(C)CON=C1C[C@@H](O)[C@@H](O)[C@@H]2[C@@H]3C(=O)N(c4cccc(Oc5ccccc5)c4)C(=O)[C@@H]3CC[C@@H]12,0.299
9,COc1ccc(O[C@H]2C=C[C@@H](c3ccccc3)O[C@@H]2COC(=O)CCC(C)=NO[C@@H]2O[C@H](COC(C)=O)[C@@H](OC(C)=O)[C@H](OC(C)=O)[C@H]2OC(C)=O)cc1,-0.0102
10,C[C@H](ON=C1[C@H]2CCn3c(=O)n(-c4ccccc4)c(=O)n3[C@H]2[C@H](O)[C@@H]2O[C@H]12)c1cn([C@H](CO)Cc2ccccc2)nn1,0.0242
11,COCOc1ccc(Br)cc1C(=O)[C@@H]1O[C@H]1c1cccc(OC)c1,0.194
12,CCOC(=O)[C@H](Cc1ccccc1)NC(=O)CCC1CC(OC(=O)NCc2cccc3ccccc23)CC2(CCCC(COC(=O)NCCC(C)C)O2)O1 (stereo partly drawn),0.0857
13,COc1ccc(COC(=O)NN=C2C[C@@H](O)[C@@H](O)[C@@H]3[C@@H]4C(=O)N(c5cccc(Oc6ccccc6)c5)C(=O)[C@@H]4CC[C@@H]23)cc1,-0.374
14,CCc1cc2c(nc1CC)CCN(CCC(C)=NO[C@H](C)c1cn([C@@H]3COC[C@H]3O)nn1)C2,0.653
15,O=C1[C@H]2[C@H]3[C@H](O)[C@H](O)CC(=NOCc4ccccc4)[C@@H]3CC[C@H]2C(=O)N1Cc1ccc2c(c1)OCO2,-0.364
16,O=C1CCCC(C2=CCCCC2=O)C1 (stereo not drawn),0.488
17,O=C1[C@H]2[C@H]3[C@H](O)[C@H](O)CC(=NOC[C@@H](O)COCc4ccco4)[C@H]3CC[C@H]2C(=O)N1Cc1ccccc1,0.254
18,CCc1cc2c(nc1CC)CCN(CCC(C)=NOC[C@H]1O[C@H](c3ccccc3)C=C[C@@H]1Oc1ccc(OC)cc1)C2,-1.63
19,CCOC(=O)[C@H](Cc1ccccc1)NC(=O)CCC1CC(OC(=O)NCCc2ccc(F)cc2)CC2(CCCC(COC(=O)NCCOC)O2)O1 (stereo partly drawn),-0.218
20,CC(C)[C@@H](OCc1ccccc1)[C@H](C)C=NOC[C@@H](O)COCc1ccco1,1.4
21,CON=C[C@@H](NS(=O)(=O)c1ccc(C)cc1)[C@H](C)C=CCC(=O)OC,1.25
22,COc1ccc(O[C@H]2C=C[C@@H](c3ccccc3)O[C@@H]2CON=C2[C@H]3CCn4c(=O)n(-c5ccccc5)c(=O)n4[C@H]3[C@H](O)[C@@H]3O[C@H]23)cc1,-0.725
23,CO[C@@H]1COC(=O)[C@@H](C)NC(=O)CC=C[C@@H](C)[C@H](NS(=O)(=O)c2ccc(C)cc2)COC(=O)[C@H](C)NC(=O)CC=C[C@H]1C,0.327
24,CO[C@H]1COC(=O)[C@@H](Cc2ccccc2)NC(=O)[C@@H](C)COC(=O)CCC[C@@H]1C,-0.0331
25,COC(=O)[C@H]1[C@@H](O)[C@@]2(O)c3ccccc3O[C@@]2(c2ccccc2)[C@@H]1c1ccccc1,-1.87
26,CC(C)CON=C1C[C@@H](O)[C@@H](O)[C@@H]2[C@@H]3C(=O)N(Cc4ccc5c(c4)OCO5)C(=O)[C@@H]3CC[C@H]12,-0.613
27,COC(=O)CC=C[C@@H](C)[C@@H](C=NOC[C@H]1O[C@H](c2ccccc2)C=C[C@@H]1Oc1ccc(OC)cc1)NS(=O)(=O)c1ccc(C)cc1,-0.683
28,C[C@@H](ON=C1[C@H]2CCn3c(=O)n(-c4ccccc4)c(=O)n3[C@H]2[C@H](O)[C@@H]2O[C@H]12)c1cn([C@@H]2COC[C@H]2O)nn1,0.0979
